Results reported in PubChem BioAssay (NCATS).
Results filed as inconclusive are left out. Calls of active or inactive are those of the source. Calls come from the whole dose curve; as a rule, active = well fitted curve in the direction sought with a large enough effect; inconclusive = small, poorly fitted or top-dose-only effect, or another doubt; inactive = no such curve, though single readings can be large; an effect the other way counts as inactive or inconclusive.

Columns and labels:
[1] = Quantitative highthroughput screen to assess conditional lethalithy of NOMO1 cells grown in RPMI1640 with dialyzed fetal bovine serum (RPMI+ds) (AID 1963877); note: nearly all actives have a fitted effect of over 30% in size; note: potency is the fitted concentration of half-maximal effect;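 for viability: series mostly up to about 46 µM; 100% = DMSO control wells and 0% = empty wells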
Outline: (§1)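 Each medium arm—HPLM with 10% dialyzed FBS, or RPMI1640 with 5 mM glucose and 10% untreated or dialyzed FBS—was screened against an 11-point, 3-fold compound titration for 48 h at 37 °C, with CellTiter-Glo luminescence as endpoint.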

[2] = Quantitative highthroughput screen to assess conditional lethalithy of P12 Ichikawa cells grown in Human Plasma-Like Medium with dialyzed fetal bovine serum (HPLM+ds) (AID 1963879); settings: Potency: viability; note: series mostly up to about 46 µM; nearly all actives have a fitted effect of over 35% in size
Outline: as §1

[3] = Quantitative highthroughput screen to assess conditional lethalithy of P12 Ichikawa cells grown in RPMI1640 with untreated serum (RPMI+s) (AID 1963881); settings: Potency: viability;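 note: series mostly up to about 46 µM; 100% = DMSO wells and 0% = empty wells without cells; nearly all actives have a fitted effect of over 35% in size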
Outline: as §1

[4] = Quantitative highthroughput screen to assess conditional lethalithy of SEM cells grown in RPMI1640 with dialyzed fetal bovine serum (RPMI+ds) (AID 1963884); note: nearly all actives have a fitted effect of over 35% in size; note: potency is the fitted concentration of half-maximal effect;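 for viability: series mostly up to about 46 µM; 100% = DMSO control wells and 0% = empty wells without cells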
Outline: as §1

[5] = Cellular viability qHTS for adrenocortical cancer (ACC) cell line SW-13 (AID 1963989); settings: SW-13 ACC cells viability, CellTiter-Glo, 48 h; activity (max response): stronger effect = lower value;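 note: cells grown in serum-free medium with ITS supplement; % is set by controls: 0 for no effect and ±100 for the full control effect; nearly all actives have a fitted effect of over 65% in size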
Outline: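 Viability was read as CellTiter-Glo luminescence after 48 h compound treatment (up to 46 uM final) of SW-13 cells grown serum-free; titration curves were fit with a four-parameter logistic model to give IC50 and efficacy.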

[6] = Cellular viability qHTS for adrenocortical cancer (ACC) cell line NCI-H295R (AID 1963990);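 note: 0% = DMSO only wells and -100% = full killing with cytotoxic reference compound; nearly all actives have a fitted effect of over 60% in size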
Outline: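 CellTiter-Glo ATP luminescence, read 48 h after compound addition, measured viability of NCI-H295R adrenocortical cells grown serum-free with ITS. Final concentrations spanned up to 46 uM. Data normalized to DMSO and doxorubicin, fitted for IC50 and maximal response.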

[7] = Quantitative highthroughput screen to assess conditional lethalithy of NOMO1 cells grown in Human Plasma-Like Medium with dialyzed fetal bovine serum (HPLM+ds) (AID 1963878);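 note: 100% = DMSO wells and 0% = empty wells on each plate; nearly all actives have a fitted effect of over 35% in size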
Outline: as §1

[8] = Quantitative highthroughput screen to assess conditional lethalithy of SEM cells grown in RPMI1640 with unreated serum (RPMI+s) (AID 1963883)
Outline: as §1

[9] = Quantitative highthroughput screen to assess conditional lethalithy of P12 Ichikawa cells grown in RPMI1640 with dialyzed fetal bovine serum (RPMI+ds) (AID 1963880); settings: Potency: P12-Ichikawa viability; note: nearly all actives have a fitted effect of over 35% in size; note: potency is the fitted concentration of half-maximal effect;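 for viability: 100% = DMSO wells and 0% = empty wells on each plate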
Outline: as §1

[10] = Quantitative highthroughput screen to assess conditional lethalithy of SEM cells grown in Human Plasma-Like Medium with dialyzed fetal bovine serum (HPLM+ds) (AID 1963882); note: nearly all actives have a fitted effect of over 35% in size; note: potency is the fitted concentration of half-maximal effect; for viability: series mostly up to about 46 µM
Outline: as §1

Clc1ccccc1C(c1ccccc1)(c1ccccc1)n1cccn1
inactive: Potency [1] | Potency [2] | Potency [3] | Potency [4] | activity (max response) [5] -15.1% | Potency [6]

O=C1C=CC[C@@H]2[C@H]3CCCN4CCC[C@@H](CN12)[C@@H]34
inactive: Potency [7] | Potency [2] | Potency [3] | Potency [8] | Potency [4] | activity (max response) [5] -3.97% | Potency [6]

c1ccc2c(CN3CCNCC3)cccc2c1
inactive: Potency [4] | activity (max response) [5] 3.38% | Potency [6]

CC(C)N[C@@H]1CCn2c(=O)[nH]c3cccc(c32)[C@@H]1O
inactive: Potency [1] | Potency [2] | Potency [8] | Potency [4]

C[C@]12CC[C@@H]3[C@@H](CCC4=CC(=O)CC[C@@H]43)[C@@H]1CC[C@@H]2OC(=O)CCc1ccccc1
inactive: Potency [9] | Potency [3] | Potency [10] | Potency [4] | activity (max response) [5] -2.06% | Potency [6]

COC1=CC(C)=C[C@@H](C)[C@@H](O)[C@@H](C)CC(C)=CC=C[C@H](OC)[C@H]([C@@H](C)[C@@H](O)[C@H](C)[C@@]2(O)C[C@@H](O)[C@H](C)[C@@H](C(C)C)O2)OC1=O
active: Potency [1] 0.0743 µM | Potency [9] 0.0662 µM

Cc1ccccc1-n1c(Cn2cnc3c(N)ncnc32)nc2cccc(C)c2c1=O
active: Potency [10] 0.296 µM
inactive: Potency [2] | activity (max response) [5] 9.58%

O=C1CN2CCOC2(c2ccccc2Cl)c2cc(Cl)ccc2N1 (stereo not drawn)
inactive: activity (max response) [5] -4.14%

COc1ccc2c(c1OC)CN1CCc3cc4c(cc3C1C2)OCO4 (stereo not drawn)
active: Potency [1] 1.66 µM | Potency [9] 1.66 µM | Potency [10] 1.05 µM | Potency [4] 0.469 µM

CCN1C[C@]2(OC(=O)c3ccccc3NC(C)=O)CC[C@H](OC)[C@@]34[C@H]5CC6[C@@H](OC)C[C@](O)(C(C[C@@H]23)[C@@H]14)[C@@]5(O)[C@@H]6OC
inactive: Potency [2] | Potency [9] | Potency [3] | Potency [10] | Potency [4] | activity (max response) [5] -5.39% | Potency [6]
